According to the supplement of paper PMC3545927:
This is one part of the list. No count for the full screen is at hand.

Biological target: furin, P09958
Test: furin cleavage Z-score vs untreated control; higher = more cleavage, active = 3.5 or more, inactive = 1 or less, 8 variable residues between constant flanks
Summary of the method: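 Sequencing of released DNA, tagged with adapters by PCR, gave read counts used as abundance. That DNA was freed when purified furin cut N-terminally bead-bound 8-mer peptides fused to a cDNA oligonucleotide, in 0.01 ml reactions at 1:10 enzyme:substrate in 50 mM HEPES pH 7.5 with CaCl2 and NaCl, lasting 7.5, 15 or 30 min. The cleavage Z-score was the lowess-adjusted log count versus furin-free reactions, scaled by median absolute deviation.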

furin, P09958, sequence (P09958 whole entry): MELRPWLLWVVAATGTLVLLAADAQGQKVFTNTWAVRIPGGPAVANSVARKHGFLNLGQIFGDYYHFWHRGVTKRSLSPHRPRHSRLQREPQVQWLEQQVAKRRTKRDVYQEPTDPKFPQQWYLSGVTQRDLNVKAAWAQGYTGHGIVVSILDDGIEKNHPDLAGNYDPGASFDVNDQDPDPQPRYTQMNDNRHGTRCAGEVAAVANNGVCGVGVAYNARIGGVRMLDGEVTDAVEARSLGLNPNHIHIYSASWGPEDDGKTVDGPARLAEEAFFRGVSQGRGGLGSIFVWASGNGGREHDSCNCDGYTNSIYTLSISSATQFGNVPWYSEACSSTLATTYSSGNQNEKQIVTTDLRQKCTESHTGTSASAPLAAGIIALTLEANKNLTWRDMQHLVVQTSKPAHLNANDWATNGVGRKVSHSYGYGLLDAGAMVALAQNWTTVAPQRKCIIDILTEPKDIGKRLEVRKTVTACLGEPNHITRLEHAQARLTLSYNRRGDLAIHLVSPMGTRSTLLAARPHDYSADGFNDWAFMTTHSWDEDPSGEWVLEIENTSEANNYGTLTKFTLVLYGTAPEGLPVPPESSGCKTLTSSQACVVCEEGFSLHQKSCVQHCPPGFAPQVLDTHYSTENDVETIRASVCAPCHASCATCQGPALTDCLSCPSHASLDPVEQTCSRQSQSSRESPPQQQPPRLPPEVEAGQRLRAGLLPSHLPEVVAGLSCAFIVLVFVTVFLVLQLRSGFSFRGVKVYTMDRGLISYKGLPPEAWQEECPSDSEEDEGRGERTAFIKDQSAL

| Sequence | furin cleavage Z-score (7.5 min) | furin cleavage Z-score (15 min) | furin cleavage Z-score (30 min) |
| --- | --- | --- | --- |
| CAVNSWLGNIAGNASASA [HC1573] | 1.52 | 0.0684 (inactive) | -1.01 (inactive) |
| CARPPLGNWFAGNASASA [HC432] | 1.77 | 0.979 (inactive) | -0.0677 (inactive) |
| CADPKRTIGQAGNASASA [FS-1982] | 0.168 (inactive) | -0.891 (inactive) | -1.67 (inactive) |
| CAAKERLKRKAGNASASA [FS-213] | 9.07 (active) | 9.78 (active) | 9.62 (active) |
| CANKKRKARWAGNASASA [FS-1238] | 6.93 (active) | 7.47 (active) | 9.18 (active) |
| CANKKRGGTAAGNASASA [WN4] | -1.48 (inactive) | -0.337 (inactive) | -0.0754 (inactive) |
| CAQWARYARWAGNASASA [FS-484] | -0.0806 (inactive) | 1.37 | 2.8 |
| CALSKRKKRKAGNASASA [FS-827] | 8.35 (active) | 9.52 (active) | 8.96 (active) |
| CAWEKRSRGQAGNASASA [FS-2625] | -0.652 (inactive) | -0.795 (inactive) | -0.906 (inactive) |
| CARKERRKHKAGNASASA [FS-2959] | -0.0944 (inactive) | -0.106 (inactive) | 0.503 (inactive) |
| CAKRKRWTGQAGNASASA [FS-2478] | 1 | 4.62 (active) | 4.37 (active) |
| CATTCCSGSWAGNASASA [HC1880] | -0.863 (inactive) | -1.92 (inactive) | -0.734 (inactive) |
| CAQVPCHRPSAGNASASA [HC2322] | 0.276 (inactive) | 1.25 | 1.48 |
| CAGRSHSKRKAGNASASA [FS-245] | 1.44 | 0.295 (inactive) | 1.58 |
| CAKKKRAACKAGNASASA [FS-2541] | 0.497 (inactive) | -0.617 (inactive) | 1.88 |
| CAKKKRKKRKAGNASASA [FS-673] | 4.92 (active) | 5.01 (active) | 5.6 (active) |

| Sequence | furin cleavage Z-score (7.5 min) | furin cleavage Z-score (15 min) | furin cleavage Z-score (30 min) |
| --- | --- | --- | --- |
| CAKKKRVVPKAGNASASA [FS-2122] | -1.74 (inactive) | -0.376 (inactive) | -0.937 (inactive) |
| CAKRKRSKRKAGNASASA [FS-1223] | 10.8 (active) | 10.5 (active) | 8.25 (active) |
| CAKKKRRKRKAGNASASA [FS-1218] | 5.44 (active) | 7 (active) | 6.09 (active) |
| CAKNMRRKRKAGNASASA [FS-1222] | 9.63 (active) | 9.29 (active) | 7.84 (active) |
| CAKKKRKFSKAGNASASA [FS-2866] | -0.0204 (inactive) | -0.905 (inactive) | -0.0235 (inactive) |
| CALGALTGTYAGNASASA [HC631] | -0.145 (inactive) | 0.814 (inactive) | 0.51 (inactive) |
| CAVFPDLGVRAGNASASA [HC1451] | -2.35 (inactive) | -0.19 (inactive) | 0.302 (inactive) |
| CARVTRSLDVAGNASASA [FS-3127] | 5.89 (active) | 8.68 (active) | 7.6 (active) |
| CAEKMALYDVAGNASASA [HC1456] | 0.218 (inactive) | -0.51 (inactive) | 0.171 (inactive) |
| CARERRWQDVAGNASASA [FS-1698] | -0.457 (inactive) | 0.122 (inactive) | 1.79 |
| CAVVCCSMSIAGNASASA [HC2084] | -0.331 (inactive) | -1.27 (inactive) | 0.12 (inactive) |
| CARKWRSWKVAGNASASA [FS-2274] | 1.07 | 1.35 | 0.0619 (inactive) |
| CARQMRSVDVAGNASASA [FS-3039] | 2.09 | 3.9 (active) | 5.69 (active) |
| CARQNRSRSIAGNASASA [FS-2362] | -0.846 (inactive) | 0.141 (inactive) | -0.0686 (inactive) |
| CARQMRSASIAGNASASA [FS-2400] | 0.584 (inactive) | 2.25 | 4.94 (active) |
| CARRKKILDVAGNASASA [FS-3049] | 0.884 (inactive) | 0.207 (inactive) | -1.99 (inactive) |
